RecA splice inh – blocks M. tuberculosis RecA intein splicing; P9WHJ3; cell-free RecA intein splicing, fluorescence; inhibition, % (concentration not given with the values); 290,000 compounds, 0.75% hits; AID 2221; in the data active = inhibition above about 30%; inconclusive = no clear call, values can overlap the other calls;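 also: 0% = vehicle wells and 100% = reference inhibitor control wells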
Target sequence (P9WHJ3 whole entry, looked up, canonical isoform): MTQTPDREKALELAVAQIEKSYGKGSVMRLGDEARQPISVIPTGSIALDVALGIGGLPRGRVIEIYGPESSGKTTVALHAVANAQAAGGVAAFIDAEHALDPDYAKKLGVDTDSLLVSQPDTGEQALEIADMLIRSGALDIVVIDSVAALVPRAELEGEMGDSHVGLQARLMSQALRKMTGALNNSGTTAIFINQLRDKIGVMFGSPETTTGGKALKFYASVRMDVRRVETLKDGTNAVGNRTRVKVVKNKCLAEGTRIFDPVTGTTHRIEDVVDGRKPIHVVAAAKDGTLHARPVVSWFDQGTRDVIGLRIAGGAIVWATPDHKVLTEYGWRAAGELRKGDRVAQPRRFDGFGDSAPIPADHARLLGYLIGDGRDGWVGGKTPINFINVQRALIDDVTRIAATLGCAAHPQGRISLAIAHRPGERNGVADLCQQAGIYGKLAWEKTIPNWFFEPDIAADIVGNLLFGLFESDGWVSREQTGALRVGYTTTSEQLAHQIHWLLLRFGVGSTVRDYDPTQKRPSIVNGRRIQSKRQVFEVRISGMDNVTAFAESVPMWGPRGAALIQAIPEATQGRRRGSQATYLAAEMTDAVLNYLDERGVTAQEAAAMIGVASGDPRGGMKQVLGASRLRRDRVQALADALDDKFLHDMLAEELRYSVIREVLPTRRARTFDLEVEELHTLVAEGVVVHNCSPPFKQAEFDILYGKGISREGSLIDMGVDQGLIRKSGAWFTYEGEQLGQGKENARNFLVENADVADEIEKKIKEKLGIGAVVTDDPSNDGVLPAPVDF
PfHsp40 yeast – restores yeast growth despite PfHsp40 toxicity; S. cerevisiae expressing PfHsp40, growth rescue, ATP luminescence; growth rescue, % at 12.5 µM; 340,000 compounds, 0.68% hits; in the data active = growth rescue above about 28%, passing the limit was not always enough; inconclusive = no clear call, values can overlap the other calls;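 also: yeast W303a lacking pdr1 and pdr3 grown in galactose medium; growth measured after three days at 30 °C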
PrP 5UTR inh – suppresses PrP 5' UTR mRNA reporter expression; 340,000 compounds, 0.35% hits; inhibition, % (concentration not given with the values); cell-based PrP 5' UTR mRNA reporter, plate reader; AID 488862; in the data active = inhibition above about 52%; also: 0 = median of the neutral control wells
PrPC surface inh – inhibitors of human cell surface prion protein PrPC. TR-FRET read-out. inhibition, % at 13.8 µM. 370,000 compounds, 0.43% hits; in the data active = inhibition above about 24%; also: 0% = median of the test wells and 100% = reference compound wells
BJeLR viability – BJeLR cell viability loss; BJeLR (HRASV12) viability, CellTiter-Glo ATP luminescence, 48 h; inhibition, % (test concentration not listed); 300,000 compounds, 0.17% hits; in the data active = inhibition above about 50%; inconclusive = no clear call, values can overlap the other calls
PriA SSB inh – K. pneumoniae PriA-SSBct interaction inhibition; AlphaScreen SSBct-PriA binding, biotinylated peptide; inhibition, % at 33 µM; 430,000 compounds, 0.6% hits; AID 1272365; in the data active = inhibition mostly above about 37%, no sharp cut-off; inactive = mostly below about 20%;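 also: plate controls were negative control peptide for no effect and reference peptide for full effect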
Starred values were filed as active, the others as inactive; i = inactive; ? = inconclusive; . = no result shown; ! = a repeat was not active. Shown are actives, neighbours in structure and some others; about 1.9% of the full set was active somewhere.

SMILES | RecA splice inh | PfHsp40 yeast | PrP 5UTR inh | PrPC surface inh | BJeLR viability | PriA SSB inh
CN1C(=O)C(=Cc2c(OCc3cnc(Cl)s3)ccc3ccccc23)C(=O)N(C)C1=O | 3.4 | 125.2* | -27.6 | -3.9 | 1.8 | 6.2
O=[N+]([O-])c1ccc(NN=C2CC3CC=CC23)c([N+](=O)[O-])c1 (stereo not drawn) | . | . | . | . | . | 52.1*
CCCc1ccc(-c2csc(NC(=O)C3=COCCO3)n2)cc1 | . | 49.7* | -72.6 | -0.9 | . | -12.6
Cc1ccc(S(=O)(=O)/N=C2\C=C(NS(=O)(=O)c3ccccc3)C(=O)c3ccccc32)cc1 | . | -2.0 | 1.0 | -1.9 | . | .
CCOc1ccc(N)c([N+](=O)[O-])c1 | . | . | . | . | . | 39.0*
COc1cc(/C=C/C(=O)c2ccc([N+](=O)[O-])o2)ccc1O | -18.0 | 18.7 | -16.8 | -3.4 | 92.4* | 32.1
CCCCCCCCn1c(NS(=O)(=O)c2ccccc2)c(S(=O)(=O)c2ccc(C)cc2)c2nc3ccccc3nc21 | . | . | . | . | . | 32.8
CC(=O)C(=Nc1ccc(Cl)cc1Cl)NNc1cccc(Cl)c1 | 33.8* | 3.9 | 5.6 | -18.0 | 3.5 | 58.5
CN(C)c1ccc(N=Nc2ccccc2C(=O)OCC(=O)N2CCCC2)cc1 | -3.4 | 1.3 | -33.0 | -41.5 | -14.4 | 52.9*
CSCC(=O)NC1CCCc2c1cnn2-c1cc(F)cc(F)c1 (stereo not drawn) | -0.2 | -1.2 | -34.8 | 1.9 | -0.7 | -16.5
CCOc1cccc(/C=N/NC(=O)c2cc(-c3cccn3C)n[nH]2)c1O | 4.0 | 36.3* | 8.1 | 10.2 | 10.2 | .
C(=N\Nc1nc2ccccc2[nH]1)/c1ccc2ncccc2c1 | 0.7 | -1.7 | -17.3 | -20.7 | 88.3* | i
COc1ccc(C2/C(=C(/O)c3ccc(C)cc3)C(=O)C(=O)N2c2ccccn2)cc1OC (stereo not drawn) | -1.3 | 0.0 | -29.3 | 1.5 | 1.8 | .
CCNc1ccc(Br)cc(C(=O)/C=C/c2ccc3c(c2)OCO3)c1=O | 4.2 | 37.1* | -26.4 | -3.7 | -2.9 | 2.7
O=C(c1ccccc1)c1ccc(OCC(O)CNc2ccc(F)cc2)cc1 (stereo not drawn) | . | . | . | . | . | 57.0*
Cc1sc(NC(=O)/C=C/C(=O)O)c(C(N)=O)c1-c1ccc(C(C)(C)C)cc1 | 61.3* | 2.2 | -3.1 | 10.1 | 7.7 | -4.6
NC(=O)c1csc(NC(=O)C2(c3ccc(Cl)cc3)CCCC2)n1 | . | . | . | . | . | 15.0
CC1=C[C@H]2OC(=O)[C@@H](C)[C@H]2C[C@@H]2[C@H]1C[C@@H](O)[C@@]2(C)O | -1.9 | 39.2* | -21.4 | -2.6 | -4.1 | -5.9
NC(CC1CC1(Cl)Cl)=NOC(=O)c1ccccc1 (stereo not drawn) | . | . | . | . | . | -12.2
CCOC(=O)c1c(-c2ccccc2)nc2ccc(C)cn12 | 3.1 | 206.6* | -59.9 | -5.8 | 2.5 | -8.4
CCCCCc1ccc(OCCOCCn2c[n+](C)c3ccccc32)c(CCCCC)c1 | 25.7 | 55.3* | -24.9 | . | 1.2 | 19.7
COC1CC(OC2CCC3(C)C(CCC4C3CCC3(C)C(C5=CC(=O)OC5)C(OC(C)=O)CC43O)C2)OC(C)C1OC1OC(COC2OC(CO)C(O)C(O)C2O)C(O)C(O)C1O (stereo not drawn) | 0.1 | . | . | . | 50.9* | .
COc1ccc(/C=N/Nc2cc(N3CCCC3)nc(N3CCCC3)n2)cc1 | 4.2 | ? | -4.2 | 5.9 | -1.4 | .
CCn1nnc2c(N3CC(C(=O)N4CCc5ccccc54)C3)ncnc21 | . | . | . | . | . | 4.0
Cc1cccc(S(=O)(=O)NCCC(=O)NCc2cccnc2-c2ccsc2)c1 | . | . | . | . | . | -4.0
CCCCC(CC)c1nnc(NC(=O)c2cccs2)s1 (stereo not drawn) | 0.5 | 264.2* | -13.7 | 2.5 | 0.9 | -5.2
O=S(=O)(F)CCSC1=NCCS1 | . | . | . | . | . | -16.0
COc1cc(S(=O)(=O)NC2CCCCC2C)ccc1Cl (stereo not drawn) | . | -1.6 | -17.3 | 9.2 | . | -14.0
